Test results as given in the supplement of paper PMC10849652.
The full data set covers some 7,900 targets. This sample favours those with a hit. About 0.6% of all pairs of compound and target were hits. Unmarked numbers belong to inactive results.

The targets below were run with CC1=CC=C(C=C1)SC2=C3C=C(SC3=CN=C2)C(=O)N (assay: log2 fold change, soluble protein after heating vs DMSO (PISA); higher = thermal stabilisation; K562 cells, 10 uM, 30 min; active = over 0.2 and 3.5 SD of the protein, either way, in both replicates (recomputed)).
How it was run: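 Quantification of soluble protein used TMTpro 16plex LC-MS/MS, with channel sums equalised. Samples were the supernatant after 21,000xg for 90 min of pooled aliquots from K562 cells (2×10^6 cells/mL) treated with 10 μM compound for 30 min, heated for 3 min over 48°C-58°C, and extracted in PBS with 0.5% NP-40 at 4°C. Values, from duplicates, describe thermal stability against control samples on a log2 fold-change scale.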

UniProt Q9H814, sequence (Q9H814 whole entry, looked up): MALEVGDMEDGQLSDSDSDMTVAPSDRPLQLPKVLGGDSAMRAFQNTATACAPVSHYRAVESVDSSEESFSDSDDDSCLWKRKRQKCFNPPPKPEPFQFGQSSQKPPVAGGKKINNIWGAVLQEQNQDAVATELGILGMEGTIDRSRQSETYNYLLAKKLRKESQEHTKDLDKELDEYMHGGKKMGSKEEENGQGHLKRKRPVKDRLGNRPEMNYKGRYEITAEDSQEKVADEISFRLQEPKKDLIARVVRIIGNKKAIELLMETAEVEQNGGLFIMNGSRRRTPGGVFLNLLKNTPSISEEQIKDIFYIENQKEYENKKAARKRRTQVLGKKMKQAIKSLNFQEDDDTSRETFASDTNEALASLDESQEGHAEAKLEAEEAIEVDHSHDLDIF
UniProt Q86T03, sequence (Q86T03 whole entry, looked up): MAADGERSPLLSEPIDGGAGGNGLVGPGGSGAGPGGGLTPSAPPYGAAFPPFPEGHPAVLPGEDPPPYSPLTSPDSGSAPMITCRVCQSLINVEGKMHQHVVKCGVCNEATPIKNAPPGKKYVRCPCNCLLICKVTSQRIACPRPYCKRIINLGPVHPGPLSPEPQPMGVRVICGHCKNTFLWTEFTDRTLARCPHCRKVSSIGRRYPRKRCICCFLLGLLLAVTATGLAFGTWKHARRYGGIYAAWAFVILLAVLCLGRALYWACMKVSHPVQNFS
UniProt Q8NHP8, sequence (Q8NHP8 whole entry, looked up): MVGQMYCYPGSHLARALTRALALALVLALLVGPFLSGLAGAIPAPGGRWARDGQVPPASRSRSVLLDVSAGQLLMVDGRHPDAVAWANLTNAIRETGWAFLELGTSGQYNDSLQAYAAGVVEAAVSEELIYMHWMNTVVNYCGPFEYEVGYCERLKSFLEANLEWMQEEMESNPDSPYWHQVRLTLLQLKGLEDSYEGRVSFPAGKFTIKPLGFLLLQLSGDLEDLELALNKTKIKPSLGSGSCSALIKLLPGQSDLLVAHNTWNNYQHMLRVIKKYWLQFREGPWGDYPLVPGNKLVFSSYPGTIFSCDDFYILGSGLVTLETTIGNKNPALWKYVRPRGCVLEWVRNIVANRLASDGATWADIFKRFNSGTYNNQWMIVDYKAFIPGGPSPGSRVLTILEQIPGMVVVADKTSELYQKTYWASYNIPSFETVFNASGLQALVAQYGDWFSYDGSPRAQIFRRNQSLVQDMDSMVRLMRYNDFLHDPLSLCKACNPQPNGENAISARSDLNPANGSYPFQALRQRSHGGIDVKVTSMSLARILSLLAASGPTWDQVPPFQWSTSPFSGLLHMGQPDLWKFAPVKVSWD
UniProt O75400, sequence (O75400 whole entry, looked up): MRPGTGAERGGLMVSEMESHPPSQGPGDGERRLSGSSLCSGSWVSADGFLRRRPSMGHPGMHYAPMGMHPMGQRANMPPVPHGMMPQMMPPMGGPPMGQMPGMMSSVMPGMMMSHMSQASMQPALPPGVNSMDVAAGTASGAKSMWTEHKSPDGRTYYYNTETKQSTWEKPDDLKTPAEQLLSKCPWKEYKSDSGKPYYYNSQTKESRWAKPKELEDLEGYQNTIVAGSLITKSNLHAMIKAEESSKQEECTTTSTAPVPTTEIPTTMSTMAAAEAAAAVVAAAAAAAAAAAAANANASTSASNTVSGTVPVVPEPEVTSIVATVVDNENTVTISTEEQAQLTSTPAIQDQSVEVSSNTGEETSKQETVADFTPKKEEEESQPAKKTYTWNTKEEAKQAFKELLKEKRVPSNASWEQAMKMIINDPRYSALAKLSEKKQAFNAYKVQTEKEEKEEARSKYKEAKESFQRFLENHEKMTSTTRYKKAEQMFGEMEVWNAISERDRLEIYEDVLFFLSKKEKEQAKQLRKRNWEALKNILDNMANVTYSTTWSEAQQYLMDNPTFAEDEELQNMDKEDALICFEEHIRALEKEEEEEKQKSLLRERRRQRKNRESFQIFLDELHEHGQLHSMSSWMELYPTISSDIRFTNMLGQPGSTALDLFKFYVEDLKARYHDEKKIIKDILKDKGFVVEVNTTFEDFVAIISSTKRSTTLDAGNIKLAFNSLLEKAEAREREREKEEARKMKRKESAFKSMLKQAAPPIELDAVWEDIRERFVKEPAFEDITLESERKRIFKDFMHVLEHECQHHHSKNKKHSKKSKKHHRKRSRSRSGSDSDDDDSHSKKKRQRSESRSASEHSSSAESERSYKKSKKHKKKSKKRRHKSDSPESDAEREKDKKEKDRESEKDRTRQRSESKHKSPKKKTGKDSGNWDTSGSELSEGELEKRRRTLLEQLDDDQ
UniProt Q9NTI5, sequence (Q9NTI5 whole entry, looked up): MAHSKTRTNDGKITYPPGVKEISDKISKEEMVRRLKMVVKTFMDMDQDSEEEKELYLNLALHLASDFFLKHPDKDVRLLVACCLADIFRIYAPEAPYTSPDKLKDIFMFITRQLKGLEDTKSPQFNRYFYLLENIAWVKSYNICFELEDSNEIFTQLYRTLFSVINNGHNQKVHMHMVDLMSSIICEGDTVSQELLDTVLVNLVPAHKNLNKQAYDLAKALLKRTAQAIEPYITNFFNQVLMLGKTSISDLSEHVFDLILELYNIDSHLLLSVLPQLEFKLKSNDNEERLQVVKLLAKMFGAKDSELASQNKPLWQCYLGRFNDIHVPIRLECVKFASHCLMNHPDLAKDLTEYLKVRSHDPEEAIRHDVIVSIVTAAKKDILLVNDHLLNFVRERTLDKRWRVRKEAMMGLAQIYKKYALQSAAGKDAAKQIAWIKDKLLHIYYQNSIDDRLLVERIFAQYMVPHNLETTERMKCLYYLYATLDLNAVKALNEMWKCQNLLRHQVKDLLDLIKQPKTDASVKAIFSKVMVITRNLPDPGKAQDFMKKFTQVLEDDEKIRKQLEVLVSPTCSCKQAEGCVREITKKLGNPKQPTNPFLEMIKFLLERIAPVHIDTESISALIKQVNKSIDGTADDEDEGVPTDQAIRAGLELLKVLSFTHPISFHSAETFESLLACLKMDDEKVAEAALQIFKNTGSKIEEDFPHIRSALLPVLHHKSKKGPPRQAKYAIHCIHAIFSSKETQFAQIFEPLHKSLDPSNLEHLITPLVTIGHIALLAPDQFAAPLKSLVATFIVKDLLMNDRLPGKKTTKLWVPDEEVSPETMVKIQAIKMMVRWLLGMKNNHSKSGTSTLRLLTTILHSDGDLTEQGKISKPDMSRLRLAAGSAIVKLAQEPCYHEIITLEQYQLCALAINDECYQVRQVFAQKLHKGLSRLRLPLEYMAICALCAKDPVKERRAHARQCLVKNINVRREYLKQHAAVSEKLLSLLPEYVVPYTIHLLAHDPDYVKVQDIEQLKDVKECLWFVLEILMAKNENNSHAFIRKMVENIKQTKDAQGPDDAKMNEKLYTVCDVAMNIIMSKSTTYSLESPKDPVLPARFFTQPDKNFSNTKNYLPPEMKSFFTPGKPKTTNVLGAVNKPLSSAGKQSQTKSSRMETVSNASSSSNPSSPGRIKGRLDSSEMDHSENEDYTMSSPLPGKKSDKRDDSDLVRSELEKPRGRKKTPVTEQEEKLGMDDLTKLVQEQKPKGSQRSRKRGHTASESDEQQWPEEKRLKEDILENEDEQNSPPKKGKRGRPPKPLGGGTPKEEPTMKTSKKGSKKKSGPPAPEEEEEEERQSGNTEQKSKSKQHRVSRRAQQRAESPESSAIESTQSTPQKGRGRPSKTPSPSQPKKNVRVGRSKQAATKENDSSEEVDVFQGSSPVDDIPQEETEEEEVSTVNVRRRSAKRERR
UniProt Q8N8N7, sequence (Q8N8N7 whole entry, looked up): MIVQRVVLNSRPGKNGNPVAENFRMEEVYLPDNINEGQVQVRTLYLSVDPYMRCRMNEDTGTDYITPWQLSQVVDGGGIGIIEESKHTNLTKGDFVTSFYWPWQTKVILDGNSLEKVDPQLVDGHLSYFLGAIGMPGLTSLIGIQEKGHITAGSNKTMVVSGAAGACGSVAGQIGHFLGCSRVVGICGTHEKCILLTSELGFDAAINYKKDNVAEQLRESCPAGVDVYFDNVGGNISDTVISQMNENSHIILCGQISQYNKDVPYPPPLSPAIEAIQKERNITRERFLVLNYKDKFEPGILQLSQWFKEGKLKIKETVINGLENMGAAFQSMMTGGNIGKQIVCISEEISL
UniProt P78356, sequence (P78356 whole entry, looked up): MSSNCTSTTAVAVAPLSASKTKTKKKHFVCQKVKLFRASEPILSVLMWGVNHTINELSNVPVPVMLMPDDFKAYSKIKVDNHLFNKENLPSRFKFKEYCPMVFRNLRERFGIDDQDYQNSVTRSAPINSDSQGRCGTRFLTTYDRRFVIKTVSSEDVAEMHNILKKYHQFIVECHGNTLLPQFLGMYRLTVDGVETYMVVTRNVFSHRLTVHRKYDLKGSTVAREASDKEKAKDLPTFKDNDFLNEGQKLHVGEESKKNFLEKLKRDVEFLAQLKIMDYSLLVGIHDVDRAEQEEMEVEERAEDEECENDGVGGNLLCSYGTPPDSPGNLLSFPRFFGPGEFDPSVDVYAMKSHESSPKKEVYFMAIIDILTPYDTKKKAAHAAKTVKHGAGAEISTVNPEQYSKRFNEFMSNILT
UniProt P62195, sequence (P62195 whole entry, looked up): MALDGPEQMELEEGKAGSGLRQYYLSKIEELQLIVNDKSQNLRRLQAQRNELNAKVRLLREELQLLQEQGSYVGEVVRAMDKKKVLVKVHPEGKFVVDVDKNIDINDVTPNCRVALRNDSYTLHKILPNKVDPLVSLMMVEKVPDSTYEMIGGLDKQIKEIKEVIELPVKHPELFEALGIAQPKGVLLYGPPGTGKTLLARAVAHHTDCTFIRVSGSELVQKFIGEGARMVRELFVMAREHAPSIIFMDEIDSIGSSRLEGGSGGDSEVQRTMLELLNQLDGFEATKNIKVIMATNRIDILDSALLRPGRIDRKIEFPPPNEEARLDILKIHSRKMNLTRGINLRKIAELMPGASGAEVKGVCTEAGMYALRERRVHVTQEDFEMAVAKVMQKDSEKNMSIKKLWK
UniProt Q15185, sequence (Q15185 whole entry, looked up): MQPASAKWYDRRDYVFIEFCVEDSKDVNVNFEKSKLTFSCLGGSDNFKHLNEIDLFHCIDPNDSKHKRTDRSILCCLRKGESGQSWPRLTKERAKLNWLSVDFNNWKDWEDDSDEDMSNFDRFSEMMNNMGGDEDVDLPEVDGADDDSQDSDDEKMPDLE

Target | log2 fold change
PRPF40A (UniProt O75400) | 0.022
PHAX (UniProt Q9H814) | 0.022
PDPK1 (UniProt O15530) | 0.019
PDE4DIP isoform 4 (UniProt Q5VU43) | -0.012
PIR (UniProt O00625) | 0.002
PSMC2 (UniProt P35998) | -0.012
PEX16 isoform 2 (UniProt Q9Y5Y5) | 0.083
PLEKHM2 (UniProt Q8IWE5) | 0.052
PRIM1 (UniProt P49642) | 0.061
PRPF31 (UniProt Q8WWY3) | 0
PCNT (UniProt O95613) | -0.117
PTGR2 (UniProt Q8N8N7) | 0.022
PSMC5 (UniProt P62195) | -0.029
PRKCA (UniProt P17252) | -0.016
PRMT3 (UniProt O60678) | 0.044
PARN (UniProt O95453) | 0.004
PRKAA1 isoform 2 (UniProt Q13131) | -0.001
PJA2 (UniProt O43164) | -0.008
PRPF3 (UniProt O43395) | 0.038

Target | log2 fold change
PITRM1 isoform 2 (UniProt Q5JRX3) | 0.047
PLA2G15 (UniProt Q8NCC3) | 0.005
PIP4K2B (UniProt P78356) | 0.033
PDE2A (UniProt O00408) | 0.041
PIP4P2 (UniProt Q8N4L2) | -0.006
PRKCD (UniProt Q05655) | -0.012
PLCB3 (UniProt Q01970) | 0.021
POLR2B (UniProt P30876) | 0.041
PPIL4 (UniProt Q8WUA2) | -0.06
PCTP (UniProt Q9UKL6) | 0.052
PDE12 (UniProt Q6L8Q7) | 0.024
PPP1R12A (UniProt O14974) | 0.046
PIP4P1 isoform 2 (UniProt Q86T03) | -0.019
PDS5B (UniProt Q9NTI5) | 0.176
PTGES3 (UniProt Q15185) | 0.044
PLBD2 (UniProt Q8NHP8) | 0.02
PRKAR1B (UniProt P31321) | 0.004
PSMD2 (UniProt Q13200) | -0.025
